Calls of active or inactive are those of the source. Unless noted, how the calls were made is not given here.
What was measured:
[1] = A549 cell viability effects, profiling panel, calcein-AM fluorescence, 48 h, basal (AID 1162); conditions: higher = more signal; further: test concentration not given here
[2] = adipocyte viability effects, profiling panel, cell-based, 3T3-L1 adipocytes, calcein-AM fluorescence, 48 h, basal (AID 1163); conditions: 3T3-L1 adipocytes viability, higher = more signal; further: test concentration not given here
[3] = HepG2 cell viability effects, profiling panel, calcein-AM fluorescence, 48 h, basal (AID 1164); conditions: higher = more signal; further: test concentration not given here
[4] = MM1S cell viability effects, profiling panel, calcein-AM fluorescence, 48 h, basal (AID 1165); conditions: higher = more signal;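 further: viability of MM1S multiple myeloma cells under basal unstimulated conditions; test concentration not given here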
[5] = basal RPMI8226 viability, no added stimulus, profiling panel, cell-based, calcein-AM fluorescence, 48 h, PK04 Diversity Set (AID 1166); conditions: RPMI8226 myeloma viability, higher = more signal;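 further: cells grown under basal conditions without added stimulus; test concentration not given here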
[6] = basal HepG2 mitochondrial membrane potential changes, profiling panel, cell-based, JC-1 fluorescence, 24 h, 100 nL compound (AID 1167); conditions: higher = more signal; further: test concentration not given here
[7] = basal 3T3-L1 adipocyte mitochondrial potential changes, profiling panel, cell-based, JC-1 fluorescence, 3T3-L1 adipocytes, 24 h, 100 nL compound (AID 1168); conditions: JC-1 mitochondrial fluorescence, higher = more signal, called active from +8 up or from −8 down; further: test concentration not given here
[8] = basal RPMI8226 mitochondrial membrane potential changes, profiling panel, cell-based, JC-1 fluorescence, 24 h, 100 nL compound (AID 1169); conditions: RPMI8226 myeloma, JC-1 mitochondrial potential fluorescence, higher = more signal; further: test concentration not given here
[9] = basal MM1S mitochondrial membrane potential changes, profiling panel, cell-based, JC-1 fluorescence, 24 h, 100 nL compound (AID 1170); conditions: higher = more signal; further: test concentration not given here
[10] = A549 lung cancer cell viability effects, profiling panel, resazurin fluorescence, 24 h, PK04 Diversity Set (AID 1171); conditions: higher = more signal, called active from +8 up or from −8 down; further: test concentration not given here
[11] = HepG2 liver cancer cell viability effects, profiling panel, resazurin fluorescence, 24 h, PK04 Diversity Set (AID 1172); conditions: higher = more signal; further: test concentration not given here
[12] = basal S. cerevisiae growth modulation, no modifier, primary screen, OD600, strain BY4716, 24 h, basal condition (AID 1173); conditions: OD600, 24 h, higher = more signal, called active from +8 up or from −8 down
[13] = MM1S myeloma cell viability, profiling panel, resazurin fluorescence, basal, 24 h, PK04 Diversity Set (AID 1174); conditions: higher = more signal, called active from +8 up or from −8 down;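 further: MM1S multiple myeloma cell line; test concentration not given here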
[14] = target: Dihydroorotate dehydrogenase (quinone), mitochondrial (Plasmodium falciparum (isolate 3D7)) (UniProt Q08210); assay: PfDHODH enzyme inhibitors, primary screen, biochemical, C-terminal His tag, absorbance 600 nm (AID 1175); conditions: DCIP absorbance 600 nm, higher = more signal, called active from +8 up or from −8 down;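 further: recombinant parasite enzyme with a five histidine tag at its C terminus; test concentration not given here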
[15] = P. aeruginosa biofilm formation inhibitors, primary screen, strain PAO1, LB-PBS medium, absorbance 600 nm (AID 1176); further: test concentration not given here; conditions: P. aeruginosa PAO1 growth/biofilm, A600, 12 h; higher = more signal
[16] = S. cerevisiae RM11-1a growth modifiers, primary screen, strain RM11-1a, OD600, basal, 24 h (AID 1177); conditions: OD600, 24 h, higher = more signal, called active from +8 up or from −8 down;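 further: cultures grown under basal conditions with no added stressor; test concentration not given here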
[17] = E. coli acrAB mutant growth effects, primary screen, E. coli filamentation inducers, strain DRC39, OD650, 24 h (AID 1178); conditions: higher = more signal, called active from +8 up or from −8 down;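 further: growth measured as culture turbidity by optical density at 650 nm; test concentration not given here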
[18] = E. coli acrAB mutant growth effects, primary screen, E. coli filamentation inducers, strain DRC39, OD650, 48 h (AID 1179);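 further: screen aims at cell division blockers that make cells filament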; conditions: E. coli DRC39 delta-acrAB growth, higher = more signal, called active from +8 up or from −8 down
[19] = RPMI8226 myeloma cell viability, profiling panel, resazurin fluorescence, basal, 24 h, PK04 Diversity Set (AID 1180); conditions: higher = more signal;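 further: RPMI8826 multiple myeloma cell line at 5000 cells per well; test concentration not given here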
[20] = target: E3 ubiquitin-protein ligase XIAP (Homo sapiens) (UniProt P98170); assay: XIAP binders, primary screen, biophysical, small-molecule microarray, fluorescence 635 nm (AID 1181); conditions: small-molecule microarray binding, higher = more signal;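 further: score merges 667 nm emission and signal to noise over triplicate slides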
Sequence of E3 ubiquitin-protein ligase XIAP (Homo sapiens) (P98170 whole entry, looked up): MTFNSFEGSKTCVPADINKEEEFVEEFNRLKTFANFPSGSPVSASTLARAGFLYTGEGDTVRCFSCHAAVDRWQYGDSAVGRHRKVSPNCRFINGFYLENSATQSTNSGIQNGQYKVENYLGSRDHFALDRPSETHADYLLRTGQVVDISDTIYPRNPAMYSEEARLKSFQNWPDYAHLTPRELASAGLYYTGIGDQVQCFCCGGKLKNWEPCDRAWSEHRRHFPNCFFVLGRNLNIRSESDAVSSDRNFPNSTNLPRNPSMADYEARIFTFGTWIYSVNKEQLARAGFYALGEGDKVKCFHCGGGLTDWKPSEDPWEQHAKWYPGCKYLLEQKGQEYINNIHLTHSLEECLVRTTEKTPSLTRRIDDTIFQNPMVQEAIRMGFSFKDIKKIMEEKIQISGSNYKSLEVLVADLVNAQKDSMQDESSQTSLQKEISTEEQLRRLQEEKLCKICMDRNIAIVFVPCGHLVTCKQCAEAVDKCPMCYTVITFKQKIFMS

Sequence of Dihydroorotate dehydrogenase (quinone), mitochondrial (Plasmodium falciparum (isolate 3D7)) (Q08210 whole entry, looked up): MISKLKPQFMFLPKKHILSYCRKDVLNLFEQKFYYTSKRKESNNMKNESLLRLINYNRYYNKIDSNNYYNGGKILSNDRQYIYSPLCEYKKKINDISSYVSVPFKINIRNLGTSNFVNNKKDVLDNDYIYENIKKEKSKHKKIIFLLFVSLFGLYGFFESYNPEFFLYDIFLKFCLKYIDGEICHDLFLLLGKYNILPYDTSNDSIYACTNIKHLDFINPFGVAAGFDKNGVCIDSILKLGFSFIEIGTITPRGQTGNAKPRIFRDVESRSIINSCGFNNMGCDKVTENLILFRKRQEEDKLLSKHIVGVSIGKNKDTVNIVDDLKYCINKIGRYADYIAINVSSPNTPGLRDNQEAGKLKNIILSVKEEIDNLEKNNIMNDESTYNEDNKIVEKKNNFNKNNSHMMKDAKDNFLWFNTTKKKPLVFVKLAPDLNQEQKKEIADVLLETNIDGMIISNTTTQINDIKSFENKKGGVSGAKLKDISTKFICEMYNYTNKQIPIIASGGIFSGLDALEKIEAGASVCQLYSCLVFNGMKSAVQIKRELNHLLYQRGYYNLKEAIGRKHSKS

SMILES	z-score [1]	z-score [2]	z-score [3]	z-score [4]	z-score [5]	z-score [6]	z-score [7]	z-score [8]	z-score [9]	z-score [10]	z-score [11]	z-score [12]	z-score [13]	composite z-score [14]	z-score [15]	z-score [16]	z-score [17]	z-score [18]	z-score [19]	composite z-score [20]
O=c1cccc(-c2ccc(C(F)(F)F)cc2)o1	-1.24	-0.843	-0.701	0.506	-1.02	-0.487	1.75 (inactive)	0.942	-0.507	0.374 (inactive)	-0.0559	-9.38 (active)	0.0889 (inactive)	-0.723 (inactive)	0.0767 (inactive)	-0.962 (inactive)	-0.865 (inactive)	-0.325 (inactive)	0.263	0.0535
COCCOC(=O)N1C(=O)[C@@]2(c3cc(C#CCNC(N)=O)ccc31)[C@H](C(=O)N1CCCCCCC1)[C@H]1C(=O)O[C@H](c3ccccc3)[C@H](c3ccccc3)N1[C@@H]2c1ccc(O)cc1	0.614	-0.369	-0.395	-0.787	0.337	-2.08	-0.379 (inactive)	-0.216	0.444	-0.171 (inactive)	-0.515	-0.129 (inactive)	-0.97 (inactive)	-0.376 (inactive)	0.0442 (inactive)	0.786 (inactive)	-0.5 (inactive)	-0.719 (inactive)	-0.928	0.0614
[N-]=[N+]=NCc1ccccc1C[C@@]1(C(N)=O)N=C(c2ccc(OCCCO)cc2)O[C@@H]1c1ccccc1CN=[N+]=[N-]	0.703	-0.323	1.42	-1.25	-3.08	1.18	-0.301 (inactive)	-1.1	-0.422	-0.136 (inactive)	0.717	-1.43 (inactive)	-0.833 (inactive)	-11.6 (active)	0.261 (inactive)	0.835 (inactive)	0.178 (inactive)	0.041 (inactive)	0.0178	0.0049
CC(C)C(=C=CC[C@@H](O)c1ccccc1OCCO)C[C@@H](O)COCc1ccccc1	1.03	0.435	0.146	-0.338	-0.399	0.324	0.791 (inactive)	0.0761	0.339	0.15 (inactive)	0.669	-15.5 (active)	0.304 (inactive)	-5.41 (inactive)	0.354 (inactive)	-4.06 (inactive)	2.28 (inactive)	1.51 (inactive)	0.424	0.109
C=C(C(=O)CC[C@H](OC(=O)c1cccnc1)c1cccc(OCCO)c1)C(C)C	0.647	0.47	-0.419	-2.44	-1.46	-1.03	0.584 (inactive)	-0.0636	-0.326	0.371 (inactive)	0.0418	1.06 (inactive)	-1.16 (inactive)	0.612 (inactive)	-0.116 (inactive)	2.01 (inactive)	0.675 (inactive)	0.297 (inactive)	-1.36	-0.0117
COc1ccc(C#Cc2ccc3c(c2)[C@]2(C(=O)N3)[C@H](C(=O)N3CCc4cc(OC)c(OC)cc4C3)[C@H]3C(=O)O[C@H](c4ccccc4)[C@H](c4ccccc4)N3[C@@H]2c2ccc(O)cc2)cc1	-0.522	-0.163	0.615	-0.229	-0.293	-1.43	1.72 (inactive)	-0.356	-1.09	-0.297 (inactive)	-0.235	0.507 (inactive)	-0.443 (inactive)	-0.719 (inactive)	1.45 (inactive)	1.36 (inactive)	0.0877 (inactive)	0.307 (inactive)	-0.482	-0.277
CC(=O)n1cc(C(O)C2C=CC3C(=O)N(c4ccccc4)C(=O)C3N2Nc2ccccc2)c2ccccc21 (stereo not given)	-0.8	0.174	0.374	-1.06	-1.19	-2.16	-0.349 (inactive)	-0.502	-0.969	-1.05 (inactive)	-1.51	-3.18 (inactive)	-2.12 (inactive)	0.342 (inactive)	0.807 (inactive)	0.127 (inactive)	-0.0484 (inactive)	-0.602 (inactive)	-1.76	0.0297
CC[C@H]1C2=C3C(CC[C@H]4C(OCc5ccc(F)cc5C(F)(F)F)OC[C@](C)([C@@H]34)N(C(=O)OC(C)(C)C)C2)C2COC(=O)OCC21 (stereo not given in full)	-0.195	-0.412	0.478	-2.9	-4.68	-0.492	-1.41 (inactive)	-0.0899	-1.45	-0.186 (inactive)	-1.12	0.485 (inactive)	-1.46 (inactive)	0.0979 (inactive)	0.551 (inactive)	0.368 (inactive)	-0.678 (inactive)	-0.36 (inactive)	-0.556	0.131
CC(C)N1C(=O)[C@@]2(c3ccc([N+](=O)[O-])cc3)CC(=O)N(C3CCCCC3)[C@@H]2c2ccc(CO)cc21	-0.0841	-0.0435	-0.647	-0.331	0.311	-0.0357	-0.14 (inactive)	-0.0593	-0.843	2.09 (inactive)	1.86	0.833 (inactive)	0.927 (inactive)	-13.8 (active)	-0.0065 (inactive)	-0.466 (inactive)	0.026 (inactive)	-0.303 (inactive)	0.833	0.0037
COc1ccc(C(O)C2C=CC3C(=O)N(c4ccccc4)C(=O)C3N2Nc2ccc(C#N)cc2)c2ccccc12 (stereo not given)	-0.716	-1.07	0.66	0.395	-1.04	-1.56	-0.246 (inactive)	0.423	-0.117	0.0226 (inactive)	-1.47	-1.74 (inactive)	-0.293 (inactive)	0.397 (inactive)	1.55 (inactive)	-0.993 (inactive)	-0.483 (inactive)	0.161 (inactive)	-0.55	0.39
O=C1NCC(=O)N2[C@@H]1C[C@@H](C(=O)O)[C@H]2c1ccc(O)cc1	0.391	-0.0074	-0.084	-2.79	-0.0676	0.429	-0.799 (inactive)	0.233	-0.775	0.249 (inactive)	0.153	-0.231 (inactive)	0.393 (inactive)	-0.273 (inactive)	0.463 (inactive)	0.414 (inactive)	-0.42 (inactive)	-0.0242 (inactive)	0.205	0.0374
CCOC(=O)C[C@H]1[C@H](OC(=O)c2ccccc2-c2ccccc2)[C@@H](NC(=O)CC(C)C)c2cc(OCCCO)ccc2N1C(=O)c1ccc2ccccc2n1	0.375	0.556	0.2	-1.32	-2.05	0.851	-0.0831 (inactive)	-0.537	0.32	-0.109 (inactive)	-0.208	0.706 (inactive)	0.0612 (inactive)	-0.112 (inactive)	-0.483 (inactive)	-0.078 (inactive)	-0.418 (inactive)	-0.0818 (inactive)	-0.0139	0.0993
CN(C)CCCNC(=O)[C@@]1(C)c2ccccc2C(=O)N(Cc2cc(C(F)(F)F)cc(C(F)(F)F)c2)[C@H]1c1ccc(CO)cc1	-0.434	0.157	0.221	-0.309	-2.36	1.31	-0.36 (inactive)	-0.0152	-0.279	-0.832 (inactive)	-1.19	-0.808 (inactive)	-0.244 (inactive)	0.779 (inactive)	1.98 (inactive)	0.874 (inactive)	0.365 (inactive)	-1.39 (inactive)	-0.0867	-0.239
COC(=O)[C@H](Cc1ccccc1)N1CC(/C=C/C2CC2)=C[C@@H]1[C@@H](O)Cc1ccccc1	0.56	-0.0766	0.942	-3.21	-3.07	-0.0594	0.427 (inactive)	-1.04	-2.45	0.73 (inactive)	1.09	-2.65 (inactive)	-2.24 (inactive)	0.114 (inactive)	0.294 (inactive)	0.385 (inactive)	0.461 (inactive)	0.658 (inactive)	-0.277	-0.0414
C[C@]1(C(=O)NCCN2CCOCC2)c2ccccc2C(=O)N(Cc2ccc(OC(F)(F)F)cc2)[C@H]1c1ccc(CO)cc1	0.742	-0.352	0.342	-0.285	0.0667	3.08	-0.446 (inactive)	-0.275	-0.609	0.354 (inactive)	0.209	-0.427 (inactive)	-0.191 (inactive)	-0.277 (inactive)	0.0435 (inactive)	-0.393 (inactive)	0.815 (inactive)	0.121 (inactive)	0.206	-0.0663
Cc1ccc(S[C@]2(C(=O)O)CC(=O)N(Cc3ccccc3Cl)[C@@H]2c2ccc(CO)cc2)cc1	0.322	0.152	-0.0394	-0.217	-1.44	-0.0706	-0.672 (inactive)	-0.509	1.37	-0.462 (inactive)	-0.739	-0.399 (inactive)	-0.465 (inactive)	0.0962 (inactive)	1.42 (inactive)	0.573 (inactive)	0.21 (inactive)	0.224 (inactive)	0.148	-0.0749
NC(=O)NCC#Cc1ccc2c(c1)[C@]1(C(=O)N2)[C@H](C(=O)Nc2nc3ccccc3s2)[C@H]2C(=O)O[C@H](c3ccccc3)[C@H](c3ccccc3)N2[C@@H]1c1ccc(O)cc1	0.234	1.28	0.28	-0.614	0.76	-3.35	0.588 (inactive)	-0.937	-1.9	1.78 (inactive)	0.493	3.37 (inactive)	0.917 (inactive)	0.9 (inactive)	2.87 (inactive)	5.05 (inactive)	0.296 (inactive)	0.321 (inactive)	-0.253	-0.0337
COc1ccc(C(O)C2C=CC3C(=O)N(c4ccccc4)C(=O)C3N2Nc2ccccc2)cc1OCc1ccccc1 (stereo not given)	0.677	-1.4	1.29	0.337	-0.29	-1.02	-0.514 (inactive)	-0.307	-0.699	0.789 (inactive)	-1.04	-2.82 (inactive)	-1.24 (inactive)	0.416 (inactive)	1.67 (inactive)	0.0482 (inactive)	-0.628 (inactive)	-0.131 (inactive)	-1.2	0.0714

Source: PubChem BioAssay
